Assay [1] is described as follows: Quantitative High-Throughput drug screen in 47 multiple myeloma cell lines against the NCATS MIPE library collection: KMS12BM_JCRB cell viability assay (AID 1918971). Further: nearly all actives have a fitted effect of over 35% in size. Further: potency means the concentration at half of the fitted maximal effect. In a few lines: (§1)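 Approved and investigational drugs from MIPE 4.0 were added by pin tool to 500 cells per well. After 48 hours at 37C, ATP-based CellTiter-Glo luminescence indicated remaining viability.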

Assay [2] is described as follows: Quantitative High-Throughput drug screen in 47 multiple myeloma cell lines against the NCATS MIPE library collection: KMS21BM_JCRB cell viability assay (AID 1918974). Further: potency means the concentration at half of the fitted maximal effect. Conditions: ATP luminescence, 48 h; viability: at 45.8 µM (top of the series). In a few lines:
(§2)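 Viability readout: CellTiter-Glo luminescence following 5 min room-temperature incubation with reagent. Prior exposure: 48 h, 37C, humidified 5% CO2, 500 cells per well.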

A short description of assay [3]: Quantitative High-Throughput drug screen in 47 multiple myeloma cell lines against the NCATS MIPE library collection: KMS26_JCRB cell viability assay (AID 1918975). Further: nearly all actives have a fitted effect of over 45% in size. Further: potency means the concentration at half of the fitted maximal effect. In a few lines:
as §1

Assay [4] can be described thus: Quantitative High-Throughput drug screen in 47 multiple myeloma cell lines against the NCATS MIPE library collection: NCIH929_DSMZ cell viability assay (AID 1918978). Further: nearly all actives have a fitted effect of over 35% in size. Further: potency means the concentration at half of the fitted maximal effect. In a few lines:
(§3)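 500 cells/well; MIPE 4.0 drugs pin-transferred; 48 h, 37C, 5% CO2. CellTiter-Glo, 5 min RT, luminescence. Controls: DMSO 100%, media 0%.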

A short description of assay [5]: Quantitative High-Throughput drug screen in 47 multiple myeloma cell lines against the NCATS MIPE library collection: MM1R_ATCC cell viability assay (AID 1918981). Further: nearly all actives have a fitted effect of over 35% in size. Further: potency means the concentration at half of the fitted maximal effect. In a few lines: as §3
The nature of assay [6]: Quantitative High-Throughput drug screen in 47 multiple myeloma cell lines against the NCATS MIPE library collection: KMS28PE_JCRB cell viability assay (AID 1918983). Further: nearly all actives have a fitted effect of over 35% in size. Further: potency means the concentration at half of the fitted maximal effect. In a few lines:
as §3

Assay [7] can be described thus: Quantitative High-Throughput drug screen in 47 multiple myeloma cell lines against the NCATS MIPE library collection: OCIMY7_PLB cell viability assay (AID 1918987). Further: nearly all actives have a fitted effect of over 65% in size. Further: potency means the concentration at half of the fitted maximal effect. Put shortly:
as §3

Assay [8] is described as follows: Quantitative High-Throughput drug screen in 47 multiple myeloma cell lines against the NCATS MIPE library collection: H1112_PLB cell viability assay (AID 1918967; further: nearly all actives have a fitted effect of over 30% in size). Put shortly:
as §2

Assay [9] can be described thus: Quantitative High-Throughput drug screen in 47 multiple myeloma cell lines against the NCATS MIPE library collection: MOLP8_DSMZ cell viability assay (AID 1918977). Further: nearly all actives have a fitted effect of over 45% in size. Further: potency means the concentration at half of the fitted maximal effect. In a few lines: as §3
Assay [10] in a line: Quantitative High-Throughput drug screen in 47 multiple myeloma cell lines against the NCATS MIPE library collection: LP1_DSMZ cell viability assay (AID 1918982). Further: nearly all actives have a fitted effect of over 35% in size. In a few lines: as §3
Assay [11] can be described thus: Quantitative High-Throughput drug screen in 47 multiple myeloma cell lines against the NCATS MIPE library collection: L363_DSMZ cell viability assay (AID 1918984). Further: nearly all actives have a fitted effect of over 40% in size. Further: potency means the concentration at half of the fitted maximal effect. Put shortly:
as §3

Assay [12] can be described thus: Quantitative High-Throughput drug screen in 47 multiple myeloma cell lines against the NCATS MIPE library collection: KMS34_JCRB cell viability assay (AID 1918985). Further: nearly all actives have a fitted effect of over 40% in size. Further: potency means the concentration at half of the fitted maximal effect. In a few lines:
as §3

Assay [13] is described as follows: Quantitative High-Throughput drug screen in 47 multiple myeloma cell lines against the NCATS MIPE library collection: Karpas25_ECACC cell viability assay (AID 1918968; further: nearly all actives have a fitted effect of over 35% in size; further: potency means the concentration at half of the fitted maximal effect). In a few lines:
as §2

Assay [14] in a line: Quantitative High-Throughput drug screen in 47 multiple myeloma cell lines against the NCATS MIPE library collection: KMS27_JCRB cell viability assay (AID 1918970). Further: nearly all actives have a fitted effect of over 30% in size. Further: potency means the concentration at half of the fitted maximal effect. In a few lines:
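Viability inhibition screen, 48 h compound exposure, luminescent ATP read-out.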

Assay [15] is described as follows: Quantitative High-Throughput drug screen in 47 multiple myeloma cell lines against the NCATS MIPE library collection: KMS12PE_JCRB cell viability assay (AID 1918972). Further: nearly all actives have a fitted effect of over 30% in size. Further: potency means the concentration at half of the fitted maximal effect. In a few lines: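 CellTiter-Glo luminescence (ATP) after 48 h compound exposure, 37C/5% CO2; 500 cells/well; MIPE 4.0 approved/investigational drugs pinned in; DMSO = 100%, media only = 0% viability.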

Assay [16] can be described thus: Quantitative High-Throughput drug screen in 47 multiple myeloma cell lines against the NCATS MIPE library collection: MMM1_PLB cell viability assay (AID 1918976). Further: nearly all actives have a fitted effect of over 35% in size. Further: potency means the concentration at half of the fitted maximal effect. In a few lines: as §3
Assay [17] in a line: Quantitative High-Throughput drug screen in 47 multiple myeloma cell lines against the NCATS MIPE library collection: OCIMY1_PLB cell viability assay (AID 1918979). Further: nearly all actives have a fitted effect of over 35% in size. In a few lines: as §3
A short description of assay [18]: Quantitative High-Throughput drug screen in 47 multiple myeloma cell lines against the NCATS MIPE library collection: MM1S_ATCC cell viability assay (AID 1918980). Further: nearly all actives have a fitted effect of over 45% in size. Further: potency means the concentration at half of the fitted maximal effect. In a few lines:
as §3

Assay [19] in a line: Quantitative High-Throughput drug screen in 47 multiple myeloma cell lines against the NCATS MIPE library collection: KMS20_JCRB cell viability assay (AID 1918973). Further: nearly all actives have a fitted effect of over 45% in size. Put shortly: as §2

Potency data for 16 compounds are collected here from PubChem BioAssay (NCATS).

Records with an inconclusive call do not appear. Active and inactive are the calls of the source. The call rests on the fitted dose curve; in most records, active means well fitted curve in the direction sought with a large enough effect; inconclusive means small, poorly fitted or top-dose-only effect, or another doubt; inactive means no such curve, though single readings can be large; an effect the other way counts as inactive or inconclusive.

Take `CCNC(=O)CC1N=C(c2ccc(Cl)cc2)c2cc(OC)ccc2-n2c(C)nnc21` (stereo not drawn): the Potency in assay [1] is 16.6 µM (active); in assay [2], 5.9 µM (active); in assay [3], 5.9 µM (active); in assay [4], 10.5 µM (active); in assay [5], 14.8 µM (active); in assay [6], 20.9 µM (active). The Potency in [7] is 18.7 µM (active).

For `CCC(=O)OC1CCC2C3CCC4=CC(=O)CC[C@@]4(C)C3CC[C@]12C` (stereo partly drawn), the Potency result in assay [8], in assay [3], in assay [9], in assay [10], in [6] and in assay [11] was “inactive” each time. Moreover, the Potency result in [12] was “inactive”. Further, the Potency in [7] was 16.6 µM (active).

For the compound `C=C1C[C@H]2[C@H]3CCC(=O)[C@@]3(C)CC[C@@H]2[C@@]2(C)C=CC(=O)C=C12`, the Potency in assay [13] is 16.6 µM (active); in assay [14], 18.7 µM (active); in [1], 20.9 µM (active); in assay [15], 29.6 µM (active); in [2] it was 14.8 µM (active); in assay [7], 9.35 µM (active). Further, in assay [10], the Potency result is “inactive”.

As to `CN(C)[C@@H]1C(=O)C(C(N)=O)=C(O)[C@@]2(O)C(=O)C3=C(O)c4c(O)cccc4[C@@](C)(O)[C@H]3[C@H](O)[C@@H]12`, the Potency result in assay [8], in assay [14], in [15], in [3], in assay [5] and in [10] was “inactive” throughout. Also, the Potency in [16] was 10.5 µM (active); in assay [12], 3.72 µM (active).

Take `COc1ccc2c(c1)CN(C)CC2c1ccc(Cl)c(Cl)c1` (stereo not drawn): the Potency was 0.209 µM (active) in [13]; 16.6 µM (active) in [14]; 20.9 µM (active) in assay [1]; 4.18 µM (active) in assay [2]; 16.6 µM (active) in assay [4]; 0.0833 µM (active) in assay [18]. Also, the Potency in assay [6] is 18.7 µM (active); in assay [11], 13.2 µM (active). Besides, the Potency entry in [17] was “inactive”.

With `CN[C@@H]1Cc2cccc3[nH]c(=O)n(c23)C1`, the Potency result in [13], in [14], in assay [3], in [4], in assay [17] and in assay [6] was “inactive” in each case.

On to `NC1=NC(=O)N2CC12` (stereo not drawn), for which the Potency is 7.43 µM (active) in assay [14], 9.35 µM (active) in [4], 9.35 µM (active) in assay [11] and 20.9 µM (active) in [7]. The Potency result in [17], in [18], in assay [5], in assay [10] and in assay [12] was “inactive” throughout.

For the compound `CCOC(=O)c1c(C(C#N)=CN)c2ccc(Cl)c(Cl)c2n1C`, the Potency result in assay [8], in assay [14], in [15] and in assay [17] was “inactive” in each case. The Potency in assay [18] was 23.5 µM (active).

Take `CC(C)[C@H]1C(=O)N[C@H](CO)Cc2c[nH]c3cccc(c23)N1C`: the Potency entry in [8], in assay [2], in assay [3], in assay [16], in [4] and in assay [17] was “inactive” throughout. Further, the Potency result in assay [11] and in assay [12] was “inactive” in each case. For the same compound, the Potency is 0.166 µM (active) in assay [9] and 0.264 µM (active) in [6].

In the case of `CC=C(C)C(=O)N[C@@H](c1ccccc1)[C@@H](O)C(=O)O[C@H]1C[C@@]2(O)[C@@H](OC(=O)c3ccccc3)[C@@H]3[C@]4(OC(C)=O)CO[C@@H]4C[C@H](O)[C@@]3(C)C(=O)[C@H](OC(C)=O)C(=C1C)C2(C)C`, the Potency result in assay [13], in assay [1], in assay [19], in [3], in assay [9] and in assay [4] was “inactive” throughout. For the same compound, the Potency result in assay [10], in assay [6] and in [12] was “inactive” each time. Also, the Potency in [14] is 0.0012 µM (active).

Consider `C[C@]12CC[C@H](O)CC1=CC[C@H]1[C@H]3CCC(=O)[C@@]3(C)CC[C@@H]12`, for which the Potency entry in assay [14], in assay [9], in [4], in assay [17], in [5] and in assay [10] was “inactive” each time. Besides, the Potency result in assay [6] and in assay [12] was “inactive” in each case. The Potency in [2] is 11.8 µM (active).

For `O=C(Oc1ccc([N+](=O)[O-])cc1)N1CCN(Cc2cccc(Oc3ccccc3)c2)CC1`, the Potency result in assay [14], in assay [10], in [6] and in assay [12] was “inactive” each time.

Take `COc1ccc2c(c1)[C@]13CCCCC1C(C2)N(C)CC3` (stereo partly drawn): the Potency result in [13], in assay [14], in assay [1], in assay [16], in assay [9] and in assay [4] was “inactive” each time. Also, the Potency result in assay [17], in assay [5], in assay [10], in assay [6], in [11] and in assay [12] was “inactive” in each case.

For `C[C@]12CC[C@H]3[C@@H](CCC4=CC(=O)CC[C@@]43C)[C@H]1CC[C@H]2OC(=O)CCC1CCCC1`, the Potency result in assay [13], in assay [14], in assay [15], in assay [17], in assay [6] and in assay [11] was “inactive” in each case.

For the compound `COc1cc2cc(c1Cl)N(C)C(=O)C[C@H](OC(=O)C(C)C)[C@]1(C)O[C@H]1[C@H](C)[C@@H]1C[C@@](O)(NC(=O)O1)[C@H](OC)C=CC=C(C)C2`, the Potency entry in assay [13], in assay [14], in assay [1], in [19], in assay [3] and in assay [4] was “inactive” throughout. The Potency result in assay [18], in assay [5], in assay [10], in assay [6], in [11] and in [12] was “inactive” in each case. The Potency result in assay [7] was “inactive”.

As to `C[C@]12COC(=O)C[C@@H]1CC[C@@H]1[C@H]2CC[C@@]2(C)[C@H]1CC[C@]2(C)O`, the Potency entry in [8], in assay [15], in assay [19], in assay [3], in assay [4] and in assay [17] was “inactive” in each case. The Potency entry in [18], in assay [6] and in assay [11] was “inactive” throughout. Further, in assay [1], the Potency is 1.18 µM (active).
